Experimental data: PubChem BioAssay (NCI)
This is part of a sample that, as a whole, favours compounds with a hit. Of some 83,000 tested, about 20% had one in any assay.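 Cell lines were cultured in 96-well plates, exposed to a single compound concentration, and assessed for percent growth 48 hours later.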 Values without a mark were called inactive. Calls of active or inactive are those of the source. How the source made its calls: active means growth percent below 10; inactive means the rest.

What was measured:
Assay in all cases: NCI-60 one-dose screen, 48 h (100 = growth as untreated, 0 = no growth, -100 = all killed)
RPMI-8226 leukemia = conditions: 10 µM unless noted
OVCAR-8 ovarian = conditions: 10 µM unless noted
OVCAR-5 ovarian = conditions: 10 µM unless noted
OVCAR-4 ovarian = conditions: 10 µM unless noted
IGROV1 ovarian = conditions: 10 µM unless noted
OVCAR-3 ovarian = conditions: 10 µM unless noted
HS 578T breast = conditions: 10 µM unless noted
NCI/ADR-RES ovarian = conditions: 10 µM unless noted
T-47D breast = conditions: 10 µM unless noted
BT-549 breast = conditions: 10 µM unless noted
MDA-MB-435 melanoma = conditions: 10 µM unless noted
SW-620 colon = conditions: 10 µM unless noted
MCF7 breast = conditions: 10 µM
HCT-116 colon = conditions: 10 µM unless noted
HCC-2998 colon = conditions: 10 µM unless noted
KM12 colon = conditions: 10 µM unless noted

Row | Compound | growth (RPMI-8226 leukemia) | growth (OVCAR-8 ovarian) | growth (OVCAR-5 ovarian) | growth (OVCAR-4 ovarian) | growth (IGROV1 ovarian) | growth (OVCAR-3 ovarian) | growth (HS 578T breast) | growth (NCI/ADR-RES ovarian) | growth (T-47D breast) | growth (BT-549 breast) | growth (MDA-MB-435 melanoma) | growth (SW-620 colon) | growth (MCF7 breast) | growth (HCT-116 colon) | growth (HCC-2998 colon) | growth (KM12 colon)
1 | O=Cc1c(OCc2cnnn2CC(=O)Nc2ccc(Cl)cc2)ccc2ccccc12 | 105% | 99.2% | 94.8% | 100% | 96% | 103% | 101% | 102% | 104% | 90.4% | 104% | 99.2% | 81.5% | 104% | 111% | 101%
2 | CC(C)Cn1c2c(c(=S)[nH]c1=O)CCC2 | 99.2% | 101% | 99.5% | 101% | 103% | 111% | 102% | 106% | 111% | 108% | 98.9% | 93.6% | 109% | 105% | 123% | 105%
3 | O=Cc1cc2ccccc2nc1Nc1nccs1 | 64% | 47.6% | 85.6% | 75.8% | 42.6% | 55.2% | 91.9% | 77% | 77.5% | 88.9% | 81.4% | 27.5% | 13.2% | 54.3% | 87.6% | 56.2%
4 | O=C(/C=C/c1ccccc1)c1ccc(Nc2nc(NCCO)nc(Nc3ccc(Cl)cc3)n2)cc1 | 9.69% (active) | 89.1% | 97.7% | 73.4% | 97.3% | 59.9% | 93.1% | 91.7% | 62.7% | 84.4% | 77.2% | 18.7% | 9.88% (active) | 27.5% | 62.5% | 28.2%
5 | O=C(/C=C/c1ccc(Cl)cc1)c1ccc(Nc2nc(NCCO)nc(N3CCOCC3)n2)cc1 | 12.3% | 83.6% | 101% | 93% | 84% | 63.1% | 90.7% | 88.9% | 67.1% | 85% | 77.9% | 50.4% | 9.73% (active) | 18.6% | 99% | 28.5%
6 | O=c1oc2ccc(Br)cc2c(=O)n1-c1ccc(Br)cc1F | -13.8% (active) | 12.3% | 18.8% | 10.4% | 9.59% (active) | 8.18% (active) | -5.29% (active) | 2.87% (active) | -1.51% (active) | -19.4% (active) | -8.23% (active) | 5.96% (active) | 0.224% (active) | -40.2% (active) | 1.75% (active) | -20% (active)
7 | O=C(N=Nc1c(O)[nH]c2ccccc12)c1oc2ccccc2c1CN1CCN(c2ccccc2)CC1 | 7.75% (active) | 6.9% (active) | 3.76% (active) | -79% (active) | -5.86% (active) | -69.9% (active) | 27.3% | -34.9% (active) | -17.7% (active) | 11.4% | 26.3% | 0.43% (active) | -22.7% (active) | -53.1% (active) | 33.6% | 23.1%
